PubChem BioAssay (Tox21)
Records with an inconclusive call do not appear. Some structures have more than one record in an assay (separate samples or runs), and their calls can disagree. Calls of active or inactive are those of the source. Unless noted, the call rests on the fitted dose curve; in most records, active means well fitted curve in the direction sought with a large enough effect in the repeat runs; inconclusive means weak or mixed curves; inactive means no such curve, though single readings can be large; an effect the other way counts as inactive or inconclusive.

Tests used:
[1] = qHTS assay to identify small molecule agonists of the peroxisome proliferator-activated receptor delta (PPARd) signaling pathway - cell viability counter screen (AID 743211); further: nearly all actives have a fitted effect of over 55% in size; further: potency means the concentration at half of the fitted maximal effect
Summary of the method: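 In the same wells used for beta-lactamase reporter measurement, cytotoxicity is scored by CellTiter-Glo. HEK293H PPARd-bla cells receive compound for 17 h at 37C following a 5 h settling period.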

[2] = molecular target: Peroxisome proliferator-activated receptor delta (Homo sapiens) (UniProt Q03181); assay: qHTS assay to identify small molecule agonists of the peroxisome proliferator-activated receptor delta (PPARd) signaling pathway (AID 743212; calls by dose curve;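 further: HEK293H cells with PPARd UAS beta-lactamase reporter GeneBLAzer system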)
Summary of the method: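 Beta-lactamase reporter read by fluorescence (LiveBLAzer B/G FRET, 2 h, room temperature). Test agents, in DMSO, incubated at 37 C with PPARd-bla HEK293H cells.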

[3] = qHTS assay to identify small molecule antagonists of the peroxisome proliferator-activated receptor delta (PPARd) signaling pathway - cell viability counter screen (AID 743213); further: nearly all actives have a fitted effect of over 50% in size; further: potency means the concentration at half of the fitted maximal effect
Summary of the method: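 Agonist-stimulated (L165041, 300 nM final) HEK293H PPARd UAS-bla cells are exposed to compounds for 17 h at 37 C, and ATP-based luminescence (CellTiter-Glo) from the same wells reports cytotoxicity.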

[4] = molecular target: Peroxisome proliferator-activated receptor delta (Homo sapiens) (UniProt Q03181); assay: qHTS assay to identify small molecule antagonists of the peroxisome proliferator-activated receptor delta (PPARd) signaling pathway (AID 743215; active means well fitted inhibition curve with a large enough effect in the signal ratio in the repeat runs, not every such curve was filed as active; the % refers to the signal ratio; further: series mostly up to about 62 µM)
Summary of the method: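 Agonist L165041 (300 nM final) added with compound to PPARd-bla HEK293H UAS-bla reporter cells; 17 h incubation at 37 C. Read-out: LiveBLAzer FRET substrate, 2 h at room temperature, fluorescence intensity.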

[5] = molecular target: Bile acid receptor (Homo sapiens) (UniProt Q96RI1); assay: qHTS assay to identify small molecule antagonists of the farnesoid-X-receptor (FXR) signaling pathway (AID 743217; active means well fitted inhibition curve with a large enough effect in the signal ratio in the repeat runs, not every such curve was filed as active; the % refers to the signal ratio)
Summary of the method: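 Antagonist mode: chenodeoxycholic acid at 50 uM final stimulates a UAS-driven beta-lactamase reporter in HEK 293T FXR-bla cells during 16 h, 37C compound exposure. Read-out is FRET substrate fluorescence after 2 h at room temperature.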

[6] = qHTS assay to identify small molecule agonists of the farnesoid-X-receptor (FXR) signaling pathway - cell viability counter screen (AID 743218); further: nearly all actives have a fitted effect of over 45% in size
Summary of the method: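 Viability counter screen in the same wells: CellTiter-Glo luminescence, 30 min room-temperature incubation, measured after the beta-lactamase read. Cells were GeneBLAzer FXR-UAS-bla HEK 293T, compound-treated 16 h at 37C.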

[7] = molecular target: Bile acid receptor (Homo sapiens) (UniProt Q96RI1); assay: qHTS assay to identify small molecule agonists of the farnesoid-X-receptor (FXR) signaling pathway (AID 743220; active means well fitted activation curve with a large enough effect in the signal ratio in the repeat runs, not every such curve was filed as active; the % refers to the signal ratio)
Summary of the method: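 FXR-UAS-bla HEK 293T cells carrying a UAS-driven beta-lactamase reporter were plated for 5 h at 37C/5% CO2, then exposed to DMSO-dissolved Tox21 10K compounds for 16 h at 37C. A LiveBLAzer B/G FRET substrate was loaded for 2 h at room temperature before fluorescence reading.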

[8] = qHTS assay to identify small molecule antagonists of the farnesoid-X-receptor (FXR) signaling pathway - cell viability counter screen (AID 743221; active means well fitted cell-killing curve with a large enough effect in the repeat runs, not every such curve was filed as active; further: nearly all actives have a fitted effect of over 50% in size)
Summary of the method: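 Here viability was scored by luminescence after CellTiter-Glo addition to wells already read for beta-lactamase. Prior treatment: compound plus CDCA (50 uM final), 16 h, 37 C, HEK 293T FXR-bla cells.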

[9] = molecular target: Vitamin D3 receptor (Homo sapiens) (UniProt P11473); assay: qHTS assay to identify small molecule agonists of the vitamin D receptor (VDR) signaling pathway (AID 743222; calls by dose curve)
Summary of the method: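 Agonist mode, beta-lactamase reporter: fluorescence from LiveBLAzer B/G FRET substrate (2 h, room temperature) read after 16 h compound treatment at 37 C of VDR-bla cells, which were pre-incubated 4 h after seeding.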

[10] = molecular target: Vitamin D3 receptor (Homo sapiens) (UniProt P11473); assay: qHTS assay to identify small molecule antagonists of the vitamin D receptor (VDR) signaling pathway (AID 743223; active means well fitted inhibition curve with a large enough effect in the signal ratio in the repeat runs, not every such curve was filed as active; the % refers to the signal ratio)
Summary of the method: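 Inhibition of agonist-driven VDR signalling is scored in VDR-bla cells: 3 nM final 1alpha,25-dihydroxyvitamin D3 plus compound, 16 h at 37C, then beta-lactamase detection by FRET substrate fluorescence after 2 h.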

Measured: Potency

Sequence of Bile acid receptor (Homo sapiens) (Q96RI1 whole entry, looked up): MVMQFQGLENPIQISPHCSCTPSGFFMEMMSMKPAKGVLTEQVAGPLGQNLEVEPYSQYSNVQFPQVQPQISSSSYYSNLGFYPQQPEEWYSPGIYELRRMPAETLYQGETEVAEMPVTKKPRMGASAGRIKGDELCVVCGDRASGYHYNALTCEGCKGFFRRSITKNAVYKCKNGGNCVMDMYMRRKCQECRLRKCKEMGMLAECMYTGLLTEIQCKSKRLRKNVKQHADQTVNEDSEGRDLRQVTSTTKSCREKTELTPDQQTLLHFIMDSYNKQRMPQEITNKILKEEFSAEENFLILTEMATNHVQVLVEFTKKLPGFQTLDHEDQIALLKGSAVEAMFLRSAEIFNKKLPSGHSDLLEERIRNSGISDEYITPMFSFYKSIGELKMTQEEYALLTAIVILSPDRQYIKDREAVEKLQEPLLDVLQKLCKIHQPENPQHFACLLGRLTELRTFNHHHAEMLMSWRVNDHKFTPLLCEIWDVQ
Sequence of Peroxisome proliferator-activated receptor delta (Homo sapiens) (Q03181 whole entry, looked up): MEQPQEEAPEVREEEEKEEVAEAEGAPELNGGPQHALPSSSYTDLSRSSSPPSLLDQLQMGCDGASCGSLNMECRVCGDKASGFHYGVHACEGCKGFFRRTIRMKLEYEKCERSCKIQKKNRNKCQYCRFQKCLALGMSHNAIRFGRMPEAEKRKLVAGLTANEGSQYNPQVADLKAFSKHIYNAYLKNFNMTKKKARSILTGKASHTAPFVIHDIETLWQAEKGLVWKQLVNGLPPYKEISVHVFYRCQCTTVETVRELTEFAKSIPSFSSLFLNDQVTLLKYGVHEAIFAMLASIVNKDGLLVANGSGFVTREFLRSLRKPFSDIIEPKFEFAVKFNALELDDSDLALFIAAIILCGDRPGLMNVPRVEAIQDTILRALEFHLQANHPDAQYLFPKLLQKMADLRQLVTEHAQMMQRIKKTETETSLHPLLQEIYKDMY
Sequence of Vitamin D3 receptor (Homo sapiens) (P11473 whole entry, looked up): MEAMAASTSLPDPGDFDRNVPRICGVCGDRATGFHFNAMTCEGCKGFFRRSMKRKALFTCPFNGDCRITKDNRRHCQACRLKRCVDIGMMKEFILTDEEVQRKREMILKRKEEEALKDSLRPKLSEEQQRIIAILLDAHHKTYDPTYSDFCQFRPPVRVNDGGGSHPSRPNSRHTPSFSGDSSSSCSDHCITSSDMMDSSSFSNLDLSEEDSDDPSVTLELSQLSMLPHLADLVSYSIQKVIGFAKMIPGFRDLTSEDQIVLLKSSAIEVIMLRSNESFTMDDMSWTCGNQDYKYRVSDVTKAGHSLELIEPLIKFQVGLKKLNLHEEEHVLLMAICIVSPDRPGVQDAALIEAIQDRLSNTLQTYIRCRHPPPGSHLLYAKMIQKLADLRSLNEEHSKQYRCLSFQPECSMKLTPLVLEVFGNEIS

CCC(=O)OC/C=C/c1ccccc1
inactive: all assays above

CC(C)(O)c1ccccc1CC[C@@H](SCC1(CC(=O)O)CC1)c1cccc(/C=C/c2ccc3ccc(Cl)cc3n2)c1
not listed: [10]
inactive: all other assays above

CCCCCCOC(=O)C(C)C
not listed: [9]
inactive: all other assays above

CN(C(=O)C(Cl)Cl)c1ccc(OC(=O)c2ccco2)cc1
not listed: [10]
inactive: all other assays above

O=C(O)c1snc(Cl)c1Cl
inactive: all assays above

CC1=CC(=O)CC(C)(C)C1(O)/C=C/C(C)=C\C(=O)O (stereo not given)
inactive: all assays above

CCCCC(CC)CNCC(CC)CCCC (stereo not given)
not listed: [9]
inactive: all other assays above

CCN(CC)CCNC(=O)c1ccc(NC(C)=O)cc1
not listed: [8] | [10]
inactive: all other assays above

CC(C)(CCl)c1ccccc1
not listed: [8]
inactive: all other assays above

O=C(O)c1ccc(CO)o1
not listed: [10]
inactive: all other assays above

Cc1oncc1C(=O)Nc1ccc(C(F)(F)F)cc1
54.9 µM (active) and inactive: [1]
active: [3] 49 µM
not listed: [9] | [10]
inactive: all other assays above
